Screening results: PubChem, National Center for Advancing Translational Sciences (NCATS)
rTrxR1 inhibitor – inhibitors of rat thioredoxin reductase 1 | O89049 | recombinant rTrxR1, NADPH fluorescence consumption, selenite substrate | Potency, µM (titrated, usually from 114 µM), for inactives: at the top dose activity change, negative = inhibition, most hits filed as inhibitors | actives 1% (n = 390,000) | AID 588453; further: potency means the concentration at half of the fitted maximal effect; nearly all actives have a fitted effect of over 65% in size
Target sequence (O89049 whole entry, looked up): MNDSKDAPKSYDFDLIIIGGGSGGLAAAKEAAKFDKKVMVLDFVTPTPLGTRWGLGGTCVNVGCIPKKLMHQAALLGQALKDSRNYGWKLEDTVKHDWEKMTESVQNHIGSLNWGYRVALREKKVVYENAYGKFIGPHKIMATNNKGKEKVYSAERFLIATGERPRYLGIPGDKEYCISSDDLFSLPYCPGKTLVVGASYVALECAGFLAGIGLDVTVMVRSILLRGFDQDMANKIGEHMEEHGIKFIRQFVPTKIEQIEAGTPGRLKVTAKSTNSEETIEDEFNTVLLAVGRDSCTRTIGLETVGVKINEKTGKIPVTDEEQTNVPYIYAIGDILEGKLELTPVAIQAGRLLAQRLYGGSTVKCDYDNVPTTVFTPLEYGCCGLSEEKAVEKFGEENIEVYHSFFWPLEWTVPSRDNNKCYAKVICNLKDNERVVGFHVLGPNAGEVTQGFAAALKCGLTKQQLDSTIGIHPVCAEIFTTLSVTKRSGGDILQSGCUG
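Rat TrxR1 (90 nM in the dispensed reagent) was pre-reduced with 400 uM NADPH for 5 min at room temperature, then incubated with compound for 15 min. After 400 uM selenite was added, NADPH fluorescence (Ex 340/Em 450 nm) was followed for 8 min.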
USP1 inh – USP1/UAF1 (human) deubiquitinase inhibition | Potency, µM (titrated, usually from 57.1 µM), inactives show at the highest dose activity change, negative = inhibition, actives largely listed as inhibitors | recombinant USP1/UAF1, Ub-Rhodamine cleavage fluorescence | actives 0.23% (n = 390,000); further: potency means the concentration at half of the fitted maximal effect; nearly all actives have a fitted effect of over 60% in size
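High-throughput fluorogenic screen: 1nM USP1/UAF1 complex, Ub-Rho substrate 150nM final, 50mM HEPES pH 7.8 with 0.5mM EDTA, 0.1 mg/ml BSA, 1mM TCEP and 0.01% Tween-20.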
GALK inhibitor – inhibitors of human galactokinase. P51570. Purified GALK, Kinase-Glo residual ATP luminescence. Potency, µM (top dose mostly 57.5 µM), for the others: top-dose activity change, negative = inhibition, usual class: inhibitors. actives 0.007% (n = 270,000). AID 1868; further: potency means the concentration at half of the fitted maximal effect
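Quantitative HTS: GALK 5 nM, ATP 35 uM, galactose 100 uM, 1 h room temperature, then luciferase-based ATP detection.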
FBPA coupling cs – inhibits coupling enzyme system, counter-screen for aldolase hits; coupling enzyme system counterscreen, AmpLite Red fluorescence; actives 0.67% (n = 290,000); activity change, negative = inhibition, % at 58.2 µM, hits read low; in the data active means activity change below about -30%
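Fluorescence at 525 nm excitation and 598 nm emission measured inhibition of the coupled detection system without aldolase. Compounds (at 57.5 uM final) were preincubated 10 min at room temperature with coupling enzyme reagent before a 20 min substrate/AmpLite Red step.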
TrxR1 substrate – rat thioredoxin reductase 1 substrate activity | O89049 | purified TrxR1 substrate turnover, NADPH consumption readout | Potency, µM (doses to about 114 µM), for the others: top-dose activity change, negative = substrate turnover | actives 0.01% (n = 390,000) | AID 588456; further: potency means the concentration at half of the fitted maximal effect; nearly all actives have a fitted effect of over 50% in size
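Rat TrxR1, dispensed at 90 nM, was prereduced with 400 uM NADPH (final) for 5 min at ~22 deg C, then incubated with compound 15 min before 400 uM selenite. A first-read NADPH fluorescence drop versus no-compound background flagged substrates.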
The depositor's hits bear a star; ? = inconclusive; nt = no result shown; ! = not active in a repeat; [ ] = dose if it differs, or a comment. A selection: hits, their analogues and other compounds. The true share with any hit is near 1.5%. Unless noted, the call rests on the fitted dose curve; in most records, active means well fitted curve in the direction sought with a large enough effect; inconclusive means small, poorly fitted or top-dose-only effect, or another doubt; inactive means no such curve, though single readings can be large; an effect the other way counts as inactive or inconclusive. On the % scale 0 is the no-effect control and ±100 the full control effect.

SMILES	rTrxR1 inhibitor	USP1 inh	GALK inhibitor	FBPA coupling cs	TrxR1 substrate
COc1ccc(C2=NCCc3cc(OC)c(OC)cc32)cc1OC	-16.7%	-16.4%	nt	0.6	-12.8%
COC(=O)c1nn2c(C(F)(F)F)cc(-c3ccc(Br)o3)nc2c1Br	6.31µM*	-24.3%	6.9%	0.9	10.0%
CC(C)CC(=O)/C(=C\c1ccc(Cl)cc1Cl)n1cncn1	8.91µM*	-25.6%	-0.4%	0.0	3.2%
COc1ccc(-n2c(NC(=O)c3ccc(Br)o3)c(C#N)c3nc4ccccc4nc32)cc1	nt	nt	-13.8%	-15.9	nt
CCOc1cc(CNc2ccc3[nH]c(=O)[nH]c3c2)ccc1OCC(=O)NC(C)(C)C	6.6%	-14.7%	0.6%	-33.2*	3.5%
CCOC(=O)C1=C(c2ccc(OC)cc2)OC(N)=C(C#N)C1c1cccnc1 (stereo not given)	79.4µM*	-18.7%	0.7%	-2.4	-7.1%
O=C(c1cc(COc2ccc(F)cc2F)on1)N1CCN(C(=O)c2ccco2)CC1	50.1µM*	-16.2%	0.1%	nt	1.5%
Oc1ccc2c(c1)OCC1(O)Cc3cc(O)c(O)cc3C21 (stereo not given)	4.47µM*	-12.2%	nt	-21.5	7.8%
O=C1C(=O)N(CCN2CCOCC2)C(c2ccccn2)/C1=C(/O)c1ccc(F)cc1 (stereo not given)	?	-5.0%	1.7%	-22.5	-10.2%
CCn1c(CSc2nc3ccccc3[nH]2)nc2cc(C(=O)O)ccc21	19.1%	-10.6%	-4.6%	-0.2	57.5%
CN(C)c1ccc(/C=C/c2ccc3cc(N)ccc3n2)cc1	1.3%	nt	nt	nt	-0.3%
O=C1C2=C(c3ccccc31)[N+](=O)[C@@H]1CCCC[C@@H]1N2[O-]	-0.9%	?	2.9%	-45.2*	5.7%
C=CCc1cccc(/C=N/c2ncccc2O)c1O	14.1µM*	-23.3%	-2.8%	-42.8*	11.4%
CC(=O)Nc1ccc(/C=C/c2nc3ccccc3s2)cc1	7.5%	nt	nt	nt	-5.1%
CCOC(=O)C1=C(C)OC(N)=C(C#N)C1c1ccc(O)c(OC)c1 (stereo not given)	-21.1%	-8.1%	4.4%	1.6	-7.2%
COc1cc2c(NC3CCN(C)CC3)nc(N3CCCN(C)CC3)nc2cc1OCc1ccccc1	-18.1%	nt	nt	nt	31.1%
CCOc1cc(C(Nc2cc(C)ccn2)c2ccc3cccnc3c2O)ccc1OC (stereo not given)	1.26µM*	-30.0%	nt	nt	-7.1%
CCN(CC)c1c([N+](=O)[O-])c(=O)n(C)c2ccccc12	24.5%	-3.7%	-2.4%	-9.9	4.2%[57.1 µM]
COc1ccc(C)cc1NC(=O)c1noc2c1CSc1ccccc1-2	13.7%	-21.9%	nt	nt	7.8%
CCCS(=O)(=O)c1ncc(Cl)c(C(=O)N2CCN(c3ccc(OC)cc3)CC2)n1	8.91µM*	-5.2%	nt	nt	5.3%[57.1 µM]
O=C(c1ccco1)N1CCN(CC(=O)N2CCCc3c2c(=O)oc2ccc(O)cc32)CC1	15.8µM*	11.6%	-0.3%	3.9	-8.6%[57.1 µM]
COc1ccc(C2=Nn3c(nnc3-c3ccc(OC)cc3OC)SC2)cc1	nt	nt	nt	0.1	nt
CCCCCCCCOc1c(OC)cc(/C=C/C(=O)N2CCN(c3ccc(C)c(C)c3)CC2)cc1OC	nt	nt	nt	0.0	nt
CCOC(=O)C1=C(C)N(c2ccc(OC)cc2)C(=O)/C1=C\c1ccc(O)c(OCC)c1	39.8µM*	-25.8%	-0.8%	-16.7	-3.0%
COc1cc(Br)cc(CN2CCN(C/C=C/c3ccccc3)CC2)c1O	-17.0%[11.4 µM]	-17.0%	-0.6%	0.5	3.7%[11.4 µM]
SMILES	rTrxR1 inhibitor	USP1 inh	GALK inhibitor	FBPA coupling cs	TrxR1 substrate
CC(=O)c1cccc(-n2c(CCC(=O)O)ccc2-c2cccs2)c1	?	-3.0%	-2.6%	8.9	14.3%[57.1 µM]
COC(=O)CCCC1=CC2=C(c3ccccc3)C(=O)C(C)(OC(=O)C3CCCC3)C(=O)C2=CN1CCN1CCOCC1 (stereo not given)	6.6%[57.1 µM]	?	2.3%	-34.8*!	10.7%[57.1 µM]
CCOc1cc(/C=C2\N=C(C)OC2=O)cc(Cl)c1OCC(=O)OC	?	-1.3%	nt	nt	2.7%[57.1 µM]
O=C(O)CN(CC(=O)O)c1ccccc1OCCOc1ccccc1N(CC(=O)O)CC(=O)O	nt	nt	nt	1.8	nt
Cc1cc(=O)cc(C)n1-c1ccccc1N	4.9%	-6.8%	-0.2%	2.0	2.2%
O=C(Nc1nnc(C(F)(F)F)s1)c1ccc(Br)s1	-0.1%[57.1 µM]	-1.5%	4.4%	-34.2*	0.3%[57.1 µM]
O=C(COC(=O)/C=C/c1ccccc1)NCc1cccs1	29.8%	-21.8%	nt	nt	4.3%
C(=Nc1cccnc1)c1ccc2ccccc2n1	-11.4%	nt	nt	nt	3.4%
CSC1=NSC2=NC(=O)/C(=C\c3coc4ccccc4c3=O)C(=N)N12	?	22.4µM*	nt	4.9	-15.1%
O=C1C(Nc2cccc(O)c2)=C(N2CCCCC2)C(=O)c2ccccc21	?	?	3.6%	-51.5*	-0.4%
CCOC(=O)c1c(SCCN2CCCCC2)n(-c2ccccc2)c(=S)n(-c2ccccc2)c1=O	17.8µM*	1.8%	nt	nt	-4.4%
O=S1(=O)C2CC3C=CC2(CN1Cc1ccccc1)O3 (stereo not given)	-3.7%	nt	nt	0.6	2.6%
CCc1ccc(O)c(N=Cc2ccccc2O)c1	-2.1%[57.1 µM]	-22.5%	-2.7%	-0.1	7.8%[57.1 µM]
N#CCCn1cc(C=C(C#N)C#N)c(-c2ccc(-c3ccccc3)cc2)n1	79.4µM*	-26.7%	-1.6%	-6.7	15.5%
CCOC(=O)NNc1ccc2nonc2c1[N+](=O)[O-]	?	25.1µM*	-0.9%	-44.1*	-33.9%
CC1=CC(=O)C(C(C)C)=C/C1=N/OS(=O)(=O)c1ccccc1	?	-1.4%	2.1%	-73.1*	-8.8%
